# Some of the results follow. The hit rate among all sequences tested is not known here.
# Target: furin, P09958
# Assay: furin cleavage Z-score vs untreated control; higher = more cleavage, active = 3.5 or more, inactive = 1 or less, 8 variable residues between constant flanks
# Procedure, shortened: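 Purified furin digested bead-held 8-mer peptide–cDNA fusions at 1:10 enzyme:substrate in 0.01 ml of 50 mM HEPES pH 7.5 with CaCl2 and NaCl for 7.5, 15 or 30 min. The cleavage Z-score compares sequencing counts of released DNA with furin-free reactions on a log scale, with lowess adjustment and median absolute deviation scaling.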
# furin, P09958, sequence (P09958 whole entry): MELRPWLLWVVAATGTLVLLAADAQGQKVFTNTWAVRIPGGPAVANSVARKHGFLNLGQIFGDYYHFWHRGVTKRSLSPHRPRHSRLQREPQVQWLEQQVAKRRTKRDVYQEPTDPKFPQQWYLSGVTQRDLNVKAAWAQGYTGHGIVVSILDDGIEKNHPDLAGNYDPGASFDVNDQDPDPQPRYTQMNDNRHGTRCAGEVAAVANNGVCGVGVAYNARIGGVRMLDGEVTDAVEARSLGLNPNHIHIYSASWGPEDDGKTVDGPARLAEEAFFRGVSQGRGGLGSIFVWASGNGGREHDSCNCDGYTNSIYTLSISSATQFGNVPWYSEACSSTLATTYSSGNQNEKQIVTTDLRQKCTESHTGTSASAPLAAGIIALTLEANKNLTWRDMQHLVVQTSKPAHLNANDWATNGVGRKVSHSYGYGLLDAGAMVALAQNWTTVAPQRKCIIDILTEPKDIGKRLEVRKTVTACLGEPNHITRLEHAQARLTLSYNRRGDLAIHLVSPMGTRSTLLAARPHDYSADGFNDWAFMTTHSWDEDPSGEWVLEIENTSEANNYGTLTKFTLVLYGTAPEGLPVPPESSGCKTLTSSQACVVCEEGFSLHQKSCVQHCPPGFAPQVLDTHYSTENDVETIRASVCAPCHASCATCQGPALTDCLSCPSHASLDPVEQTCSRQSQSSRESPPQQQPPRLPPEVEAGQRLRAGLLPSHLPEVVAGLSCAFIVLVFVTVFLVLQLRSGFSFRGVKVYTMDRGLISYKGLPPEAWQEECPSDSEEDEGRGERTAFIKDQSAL
Sequence,furin cleavage Z-score (7.5 min),furin cleavage Z-score (15 min),furin cleavage Z-score (30 min)
CAMWNFISGIAGNASASA [HC1043],-0.76 (inactive),-0.163 (inactive),1.37
CADTDVFVLNAGNASASA [HC427],-0.554 (inactive),-0.537 (inactive),-1.25 (inactive)
CAKRVYYLTRAGNASASA [HC1560],2.27,0.852 (inactive),-0.874 (inactive)
CARRRRSSVFAGNASASA [FS-2599],6.51 (active),7.07 (active),8.27 (active)
CARRRRSSKRAGNASASA [FS-2518],4.4 (active),5.93 (active),5.04 (active)
CARRRRSILFAGNASASA [FS-2234],5.15 (active),6.77 (active),8.96 (active)
CARRRRSISRAGNASASA [FS-2795],6.77 (active),7.84 (active),8.25 (active)
CAIVSTAAQTAGNASASA [HC691],-1.17 (inactive),-1.15 (inactive),-1.22 (inactive)
CAVVCTSMSYAGNASASA [HC96],1.17,-0.0848 (inactive),0.455 (inactive)
CATTPESGSWAGNASASA [HC53],-0.759 (inactive),-0.574 (inactive),-0.54 (inactive)
CASTPCSAHLAGNASASA [HC2477],0.591 (inactive),0.749 (inactive),-1.42 (inactive)
CAEVVQSTWVAGNASASA [HC139],-1.19 (inactive),-0.568 (inactive),-0.254 (inactive)
CAVDVQYLYGAGNASASA [HC509],-0.528 (inactive),0.269 (inactive),0.219 (inactive)
CAHPTLVFDIAGNASASA [HC601],-0.391 (inactive),-1.13 (inactive),-0.764 (inactive)
CARRRRSIQNAGNASASA [FS-3066],7.74 (active),10.2 (active),7.21 (active)
CALVAEEDERAGNASASA [HC1290],-0.68 (inactive),-1.05 (inactive),-0.546 (inactive)
CASGMFDSSVAGNASASA [HC915],-1.55 (inactive),-0.578 (inactive),-0.341 (inactive)
CAGEMRKKRYAGNASASA [FS-780],8.98 (active),11.5 (active),11.2 (active)
CAESIRMKRYAGNASASA [FS-765],10.4 (active),10.9 (active),9.17 (active)
CAGEMEECSQAGNASASA [HC1796],-0.269 (inactive),1.03,0.391 (inactive)
CAESGRGKRYAGNASASA [FS-25],2.19,4.19 (active),6.23 (active)
CAEVPCHRTSAGNASASA [HC2398],0.843 (inactive),-0.111 (inactive),1.35
CARYDRQKRRAGNASASA [FS-866],5.33 (active),8.92 (active),8.14 (active)
CAWRRRQKRRAGNASASA [FS-898],11.1 (active),12.6 (active),10.1 (active)
CAQRDRQKRRAGNASASA [FS-558],8.63 (active),9.96 (active),8.51 (active)
CAVLIDILAGAGNASASA [HC1084],-1.68 (inactive),-0.0246 (inactive),-1.35 (inactive)
CALDLPPIIQAGNASASA [HC1599],0.239 (inactive),-0.216 (inactive),-0.33 (inactive)
CATTVCSGSWAGNASASA [HC1870],-0.934 (inactive),-0.656 (inactive),-0.569 (inactive)

# — the supplement of paper PMC3545927
